# Measurements published in article PMC5540273 (PLoS ONE, 2017).
# “And” between values parts separate entries of the source, which are not always exact repeats. Equal entries are not always repeated. Where two headings read alike, the source gives them in different places.
# Legend:
# LYN = details: concentration: 1 μM, replicates: in singlicate; n = 1
# LZK = system: T1, LZK; details: concentration: 1 μM, replicates: in singlicate; n = 1
# T1 construct: gene MAP3K13
# MAK = details: n = 1
# MAP3K15 = details: n = 1
# MAP3K1 = details: n = 1
# MAP3K2 = details: n = 1
# MAP3K3 = details: concentration: 1 μM, replicates: in singlicate; n = 1
# MAP3K4 = details: n = 1
# MAP4K2 = details: concentration: 1 μM, replicates: in singlicate; n = 1
# MAP4K3 = details: n = 1
# MAP4K4 = details: concentration: 1 μM, replicates: in singlicate; n = 1
# MAP4K5 = details: concentration: 1 μM, replicates: in singlicate; n = 1
# MAPKAPK2 = details: n = 1
# MAPKAPK5 = details: concentration: 1 μM, replicates: in singlicate; n = 1
# MARK1 = details: n = 1
# MARK2 = details: concentration: 1 μM, replicates: in singlicate; n = 1
# MARK3 = details: concentration: 1 μM, replicates: in singlicate; n = 1
# MARK4 = details: n = 1
# MAST1 = details: concentration: 1 μM, replicates: in singlicate; n = 1
# MEK1 = system: T2, MEK1; details: concentration: 1 μM, replicates: in singlicate; n = 1
# T2 construct: gene MAP2K1
# [1] = concentration: 1 μM, replicates: in singlicate
# [2] = concentration: 1 μM,replicates: in singlicate, 1 µM
# 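Also: KINOMEscan kinase panel screen.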
compound,measurement,setting,value
O=c1cc(N2CCOCC2)nc2n(Cc3cccc(Cl)c3Cl)ccn12 [GSK2286295],%Inh,LYN,97.8%
same,%Inh,LZK,0%
same,%Inh,MAK; [1],78%
same,%Inh,MAP3K15; [1],0%
same,%Inh,MAP3K1; [1],6%
same,%Inh,MAP3K2; [1],0%
same,%Inh,MAP3K3,0%
same,%Inh,MAP3K4; [1],25%
same,%Inh,MAP4K2,0%
same,%Inh,MAP4K3; [1],0%
same,%Inh,MAP4K4,4%
same,%Inh,MAP4K5,0%
same,%Inh,MAPKAPK2; [1],5%
same,%Inh,MAPKAPK5,0%
same,%Inh,MARK1; [1],0%
same,%Inh,MARK2,0%
same,%Inh,MARK3,0%
same,%Inh,MARK4; [1],0%
same,%Inh,MAST1,0%
same,%Inh,MEK1,0%
CSc1nn2c(=O)cc(N3CCOCC3)nc2n1Cc1cccc(C(F)(F)F)c1C [GSK2363608],%Inh,LYN,0%
same,%Inh,LZK,0%
same,%Inh,MAK; [2],24% and 15%
same,%Inh,MAP3K15; [2],5% and 0%
same,%Inh,MAP3K1; [2],12% and 6%
same,%Inh,MAP3K2; [2],10% and 13%
same,%Inh,MAP3K3,0%
same,%Inh,MAP3K4; [2],18% and 30%
same,%Inh,MAP4K2,0%
same,%Inh,MAP4K3; [2],0% and 10%
same,%Inh,MAP4K4,0%
same,%Inh,MAP4K5,0%
same,%Inh,MAPKAPK2; [2],2% and 27%
same,%Inh,MAPKAPK5,0%
same,%Inh,MARK1; [2],9% and 0%
same,%Inh,MARK2,0%
same,%Inh,MARK3,0%
same,%Inh,MARK4; [2],15% and 0%
same,%Inh,MAST1,0%
same,%Inh,MEK1,0%
COc1cccc(NC(=O)NC2CCN(c3ccnc(Nc4ccc(F)cc4)n3)C2)c1 (stereo not drawn) [GSK1379721],%Inh,LYN,0%
same,%Inh,LZK,17%
same,%Inh,MAK; [1],32%
same,%Inh,MAP3K15; [1],0%
same,%Inh,MAP3K1; [1],5%
same,%Inh,MAP3K2; [1],0%
same,%Inh,MAP3K3,0%
same,%Inh,MAP3K4; [1],13%
same,%Inh,MAP4K2,2%
same,%Inh,MAP4K3; [1],0%
same,%Inh,MAP4K4,83%
same,%Inh,MAP4K5,96.7%
same,%Inh,MAPKAPK2; [1],0%
same,%Inh,MAPKAPK5,0%
same,%Inh,MARK1; [1],0%
same,%Inh,MARK2,0%
same,%Inh,MARK3,9%
same,%Inh,MARK4; [1],0%
same,%Inh,MAST1,17%
same,%Inh,MEK1,31%
